In test [1] the target is Acetylcholinesterase (Homo sapiens) (UniProt P22303). The experiment in a line: Acetylcholinesterase (AChE) small molecule antagonists: fluorescence cell-based qHTS assay (AID 1347398; calls by dose curve; further: nearly all actives have a fitted effect of over 50% in size). The note with it: Potency: AChE activity. The procedure, abridged: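 Cellular AChE inhibition: SH-SY5Y cells treated with test chemical for 30 min at 37 C, then acetylthiocholine hydrolysis followed over 40 min at room temperature via thiocholine-reactive Thiolite Green fluorescence (490/520 nm).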
Sequence of Acetylcholinesterase (Homo sapiens) (P22303 whole entry, looked up): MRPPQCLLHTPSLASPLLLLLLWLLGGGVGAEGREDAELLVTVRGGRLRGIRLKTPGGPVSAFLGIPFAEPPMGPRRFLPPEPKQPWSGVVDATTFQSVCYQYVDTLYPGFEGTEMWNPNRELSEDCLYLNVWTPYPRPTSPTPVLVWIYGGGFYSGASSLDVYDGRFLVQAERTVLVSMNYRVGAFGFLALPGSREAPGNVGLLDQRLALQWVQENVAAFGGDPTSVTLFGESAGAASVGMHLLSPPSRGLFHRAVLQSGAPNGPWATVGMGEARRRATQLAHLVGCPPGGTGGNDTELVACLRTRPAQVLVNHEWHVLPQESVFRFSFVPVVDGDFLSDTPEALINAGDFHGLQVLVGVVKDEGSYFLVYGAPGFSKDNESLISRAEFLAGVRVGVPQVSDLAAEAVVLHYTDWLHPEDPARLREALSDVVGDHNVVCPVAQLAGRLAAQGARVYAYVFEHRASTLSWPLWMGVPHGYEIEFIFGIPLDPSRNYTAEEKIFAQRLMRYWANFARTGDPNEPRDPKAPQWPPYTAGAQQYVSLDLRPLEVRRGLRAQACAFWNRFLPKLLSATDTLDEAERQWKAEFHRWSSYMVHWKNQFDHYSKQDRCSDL

Test [2] has the same target. Description: Acetylcholinesterase (AChE) small molecule antagonists: enzyme-based qHTS assay with human liver microsomes (AID 1347399; calls by dose curve; further: nearly all actives have a fitted effect of over 60% in size). As to conditions: Potency: qHTS inhibition. The procedure, abridged:
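Recombinant human AChE (50 mU/mL in the enzyme mix) and human liver microsomes (0.25 mg/mL final) were preincubated with compound and NADPH (0.25 mg/mL final) for 30 min at 37 C. Acetylthiocholine/DTNB was then added; thiocholine was read colorimetrically after 10 min at room temperature.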

The target of test [3] is Cytochrome P450 2D6 (Homo sapiens) (UniProt P10635). The experiment in a line: Cytochrome P450 Family 2 Subfamily D Member 6 (CYP2D6) small molecule antagonists: luciferase reporter qHTS assay (AID 1671196). Further: nearly all actives have a fitted effect of over 50% in size. The procedure, abridged: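 Room-temperature luminescent CYP2D6 activity assay: compound preincubated 10 min with enzyme–substrate mix, NADPH-initiated reaction 1 h, detection reagent 20 min before reading.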
Sequence of Cytochrome P450 2D6 (Homo sapiens) (P10635 whole entry, looked up): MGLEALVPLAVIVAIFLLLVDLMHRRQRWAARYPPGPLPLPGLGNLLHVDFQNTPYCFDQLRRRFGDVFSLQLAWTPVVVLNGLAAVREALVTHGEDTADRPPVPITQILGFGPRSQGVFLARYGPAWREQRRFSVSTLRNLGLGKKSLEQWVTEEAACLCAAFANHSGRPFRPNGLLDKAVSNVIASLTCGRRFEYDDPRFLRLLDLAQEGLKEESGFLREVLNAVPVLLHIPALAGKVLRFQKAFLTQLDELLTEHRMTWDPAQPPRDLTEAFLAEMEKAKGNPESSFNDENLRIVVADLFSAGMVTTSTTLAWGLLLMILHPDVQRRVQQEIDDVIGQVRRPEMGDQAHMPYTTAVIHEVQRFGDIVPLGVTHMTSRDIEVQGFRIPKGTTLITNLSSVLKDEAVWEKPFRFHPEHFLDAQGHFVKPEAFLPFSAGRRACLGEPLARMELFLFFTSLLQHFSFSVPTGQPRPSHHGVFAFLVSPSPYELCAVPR

For test [4], the target named is Cytochrome P450 2C19 (Homo sapiens) (UniProt P33261). Description: Cytochrome P450 Family 2 Subfamily C Member 19 (CYP2C19) small molecule antagonists: luciferase reporter qHTS assay (AID 1671197). Further: nearly all actives have a fitted effect of over 65% in size. The procedure, abridged:
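First, compounds are pinned into enzyme-substrate mix and held 10 min at room temperature. Second, NADPH regeneration solution is added and plates incubate 1 h at 37C. Third, detection reagent is added and luminescence read after 20 min.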
On the technique in general: In a reporter assay the amount or activity of a reporter protein is the signal.

In test [5] the target is Cytochrome P450 2C9 (Homo sapiens) (UniProt P11712). Description: Cytochrome P450 Family 2 Subfamily C Member 9 (CYP2C9) small molecule antagonists: luciferase reporter qHTS assay (AID 1671198). Further: nearly all actives have a fitted effect of over 50% in size. The procedure, abridged:
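CYP2C9 activity was measured with a P450-Glo proluciferin substrate. Enzyme–substrate mix was held with compound for 10 min at room temperature, then NADPH regeneration solution was added for 1 h at 37C. Luciferin product was read as luminescence.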

The target in test [6] is Cytochrome P450 1A2 (Homo sapiens) (UniProt P05177). The experiment in a line: Cytochrome P450 Family 1 Subfamily A Member 2 (CYP1A2) small molecule antagonists: luciferase reporter qHTS assay (AID 1671199). Further: nearly all actives have a fitted effect of over 50% in size. The procedure, abridged: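 Room-temperature CYP1A2 reaction with proluciferin substrate: compounds added from DMSO, 10 min preincubation, NADPH regeneration for 1 h. Luciferin detection reagent then added; luminescence recorded as RLU.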
Sequence of Cytochrome P450 1A2 (Homo sapiens) (P05177 whole entry, looked up): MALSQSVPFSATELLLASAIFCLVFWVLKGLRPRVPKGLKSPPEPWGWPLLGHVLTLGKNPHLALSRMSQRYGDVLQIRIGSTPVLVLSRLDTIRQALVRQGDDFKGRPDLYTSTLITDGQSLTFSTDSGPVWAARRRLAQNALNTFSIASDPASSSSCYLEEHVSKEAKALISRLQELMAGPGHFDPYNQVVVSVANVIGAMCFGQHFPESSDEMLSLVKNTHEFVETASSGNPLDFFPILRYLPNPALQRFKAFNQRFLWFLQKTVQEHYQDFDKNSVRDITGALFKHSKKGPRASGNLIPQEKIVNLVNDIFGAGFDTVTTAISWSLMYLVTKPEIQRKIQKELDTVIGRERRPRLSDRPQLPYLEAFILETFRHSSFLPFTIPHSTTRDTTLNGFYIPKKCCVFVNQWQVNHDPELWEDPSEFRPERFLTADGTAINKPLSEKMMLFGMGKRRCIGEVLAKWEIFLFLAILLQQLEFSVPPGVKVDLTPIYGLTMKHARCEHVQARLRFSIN

The target of test [7] is Voltage-gated inwardly rectifying potassium channel KCNH2 (Homo sapiens) (UniProt Q12809). Description: Human Ether-a-go-go-Related Gene (hERG) channel small molecule antagonists: fluorescence cell-based qHTS assay (AID 1671200). Further: nearly all actives have a fitted effect of over 50% in size. The procedure, abridged:
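U2OS cells expressing the channel were plated at 1000 cells/well, incubated overnight at 37 C, then loaded with FluxOR II thallium-sensitive dye for 1 h at room temperature in the dark, with a further 10 min at room temperature before stimulation.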
In general terms: The hERG channel carries a current that helps repolarise heart muscle cells.

For test [8], the target named is Cytochrome P450 3A4 (Homo sapiens) (UniProt P08684). The experiment in a line: Cytochrome P450 Family 3 Subfamily A Member 4 (CYP3A4) small molecule antagonists: luciferase reporter qHTS assay (AID 1671201). Further: nearly all actives have a fitted effect of over 50% in size. The procedure, abridged:
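P450-Glo CYP3A4 system with proluciferin substrate; compounds preincubated 10 min RT with enzyme-substrate mix, then NADPH regeneration added for 1 h RT. Detection reagent 20 min, luminescence read as relative luminescence units.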

SMILES strings stand for the structures. A number with no mark means an inactive call. Records with an inconclusive call do not appear. Activity calls are given as the source filed them. Unless noted, the call rests on the fitted dose curve; in most records, active means well fitted curve in the direction sought with a large enough effect in the repeat runs; inconclusive means weak or mixed curves; inactive means no such curve, though single readings can be large; an effect the other way counts as inactive or inconclusive.
Potency means the concentration at half of the fitted maximal effect.

Sequence of Cytochrome P450 2C19 (Homo sapiens) (P33261 whole entry, looked up): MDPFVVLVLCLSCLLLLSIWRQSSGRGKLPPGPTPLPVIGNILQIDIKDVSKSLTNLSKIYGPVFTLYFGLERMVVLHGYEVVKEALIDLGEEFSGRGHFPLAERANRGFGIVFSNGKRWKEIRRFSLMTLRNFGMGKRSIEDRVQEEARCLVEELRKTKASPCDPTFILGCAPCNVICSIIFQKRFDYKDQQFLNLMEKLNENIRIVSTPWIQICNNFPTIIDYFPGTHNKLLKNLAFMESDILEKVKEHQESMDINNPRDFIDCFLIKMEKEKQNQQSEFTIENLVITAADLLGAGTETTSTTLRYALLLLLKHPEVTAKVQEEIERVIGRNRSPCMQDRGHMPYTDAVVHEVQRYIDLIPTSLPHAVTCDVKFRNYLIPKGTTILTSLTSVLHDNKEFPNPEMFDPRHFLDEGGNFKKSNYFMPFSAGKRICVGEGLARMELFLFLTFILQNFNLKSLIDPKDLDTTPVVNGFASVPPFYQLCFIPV
Sequence of Cytochrome P450 2C9 (Homo sapiens) (P11712 whole entry, looked up): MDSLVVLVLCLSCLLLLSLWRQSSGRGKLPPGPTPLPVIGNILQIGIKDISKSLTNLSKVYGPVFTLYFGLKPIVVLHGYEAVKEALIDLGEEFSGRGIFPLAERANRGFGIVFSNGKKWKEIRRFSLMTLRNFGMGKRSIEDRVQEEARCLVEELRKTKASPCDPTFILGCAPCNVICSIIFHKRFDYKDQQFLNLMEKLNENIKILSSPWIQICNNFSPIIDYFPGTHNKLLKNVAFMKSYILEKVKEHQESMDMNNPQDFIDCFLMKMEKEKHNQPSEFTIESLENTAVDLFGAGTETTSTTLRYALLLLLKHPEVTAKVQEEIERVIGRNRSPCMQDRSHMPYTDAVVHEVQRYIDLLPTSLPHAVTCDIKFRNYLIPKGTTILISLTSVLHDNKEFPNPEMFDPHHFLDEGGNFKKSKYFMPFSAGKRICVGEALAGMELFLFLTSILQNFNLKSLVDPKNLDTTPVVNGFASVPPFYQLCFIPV
Sequence of Voltage-gated inwardly rectifying potassium channel KCNH2 (Homo sapiens) (Q12809 whole entry, looked up): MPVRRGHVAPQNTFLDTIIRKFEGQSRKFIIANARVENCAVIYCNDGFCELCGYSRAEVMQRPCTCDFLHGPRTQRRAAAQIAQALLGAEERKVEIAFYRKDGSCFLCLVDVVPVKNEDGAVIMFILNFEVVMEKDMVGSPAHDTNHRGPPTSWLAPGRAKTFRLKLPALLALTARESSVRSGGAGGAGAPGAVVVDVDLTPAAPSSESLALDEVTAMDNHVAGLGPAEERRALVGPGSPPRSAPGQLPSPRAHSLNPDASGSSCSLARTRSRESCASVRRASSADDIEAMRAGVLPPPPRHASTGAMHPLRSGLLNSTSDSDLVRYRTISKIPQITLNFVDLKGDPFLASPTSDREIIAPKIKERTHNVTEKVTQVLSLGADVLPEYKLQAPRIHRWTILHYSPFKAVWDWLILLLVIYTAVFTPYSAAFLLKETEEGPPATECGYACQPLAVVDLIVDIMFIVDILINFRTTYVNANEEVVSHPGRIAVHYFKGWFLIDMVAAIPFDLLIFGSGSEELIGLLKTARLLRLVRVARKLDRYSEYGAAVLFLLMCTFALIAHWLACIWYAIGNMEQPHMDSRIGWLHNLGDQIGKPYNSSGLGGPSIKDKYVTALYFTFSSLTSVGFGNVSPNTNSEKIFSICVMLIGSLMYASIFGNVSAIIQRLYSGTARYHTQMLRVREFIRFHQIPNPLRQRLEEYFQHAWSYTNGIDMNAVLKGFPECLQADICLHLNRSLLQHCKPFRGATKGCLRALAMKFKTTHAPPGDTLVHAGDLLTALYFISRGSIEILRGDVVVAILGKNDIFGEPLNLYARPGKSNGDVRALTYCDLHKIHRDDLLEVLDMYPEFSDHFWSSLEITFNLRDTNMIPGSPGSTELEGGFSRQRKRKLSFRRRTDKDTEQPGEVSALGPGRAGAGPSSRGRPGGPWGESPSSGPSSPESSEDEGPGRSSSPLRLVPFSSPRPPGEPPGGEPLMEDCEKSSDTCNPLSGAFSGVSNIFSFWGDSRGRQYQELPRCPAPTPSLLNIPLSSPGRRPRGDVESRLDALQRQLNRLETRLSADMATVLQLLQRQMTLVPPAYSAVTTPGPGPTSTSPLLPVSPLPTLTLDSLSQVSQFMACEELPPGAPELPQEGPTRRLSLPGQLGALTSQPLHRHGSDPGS
Sequence of Cytochrome P450 3A4 (Homo sapiens) (P08684 whole entry, looked up): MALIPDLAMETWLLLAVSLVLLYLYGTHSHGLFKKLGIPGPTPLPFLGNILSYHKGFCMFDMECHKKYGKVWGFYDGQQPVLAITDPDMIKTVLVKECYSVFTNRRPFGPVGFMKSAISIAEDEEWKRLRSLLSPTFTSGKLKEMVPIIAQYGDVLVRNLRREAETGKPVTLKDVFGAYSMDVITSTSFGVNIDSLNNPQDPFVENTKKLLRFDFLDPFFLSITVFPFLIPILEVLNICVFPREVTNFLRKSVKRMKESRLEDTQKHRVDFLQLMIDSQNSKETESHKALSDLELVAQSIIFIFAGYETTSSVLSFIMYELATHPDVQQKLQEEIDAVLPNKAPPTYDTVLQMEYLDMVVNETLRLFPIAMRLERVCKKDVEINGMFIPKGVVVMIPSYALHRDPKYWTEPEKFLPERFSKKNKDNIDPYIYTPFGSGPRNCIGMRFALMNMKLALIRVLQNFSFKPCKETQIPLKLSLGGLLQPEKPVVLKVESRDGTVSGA

As to `CC(C)(C)NCC(O)c1cc(Cl)c(N)c(Cl)c1` (stereo not drawn), the Potency entry in test [1], in test [2], in test [4], in test [5], in test [6] and in test [7] was “inactive” throughout. For the same compound, in test [8], the Potency result is “inactive”. Besides, the Potency in test [3] was 15.5 µM (active).

Take `CC(=O)C(Cl)Cl`: the Potency result in test [1], in test [2], in test [3], in test [4], in test [5] and in test [6] was “inactive” in each case. Besides, the Potency result in test [7] and in test [8] was “inactive” each time.

As to `CN1C(=S)CN=C(c2ccccc2)c2cc(Cl)ccc21`, the Potency entry in test [1], in test [2], in test [3] and in test [7] was “inactive” throughout. The Potency was 21.9 µM (active) in test [4] and 17.4 µM (active) in test [5].

Consider `CCOP(=S)(Oc1cnc(C(C)(C)C)nc1)OC(C)C` (stereo not drawn), for which the Potency in test [1] was 39.9 µM (active); in test [2] it was 10 µM (active); in test [3], 35.6 µM (active); in test [4], 0.356 µM (active); in test [5], 1.59 µM (active); in test [6], 22.4 µM (active). The Potency in test [8] is 1.59 µM (active).

Consider `c1cc[c]([Hg][c]2ccccc2)cc1`, for which the Potency result in test [1], in test [2], in test [7] and in test [8] was “inactive” each time. Also, the Potency was 1 µM (active) in test [3], 22.4 µM (active) in test [4], 31.7 µM (active) in test [5] and 10 µM (active) in test [6].

With `C=C(C)CN(CC)c1c([N+](=O)[O-])cc(C(F)(F)F)cc1[N+](=O)[O-]`, the Potency result in test [1], in test [2], in test [3] and in test [8] was “inactive” in each case. Also, the Potency in test [4] is 28.3 µM (active); in test [5] it was 31.7 µM (active); in test [6], 31.7 µM (active).

Take `O=NN1CCN(N=O)CC1`: the Potency result in test [1], in test [2], in test [3], in test [4], in test [5] and in test [6] was “inactive” in each case. The Potency result in test [7] and in test [8] was “inactive” throughout.

In the case of `C[C@@H]1CN(C2CCC(C#N)(c3ccc(F)cc3)CC2)CC[C@]1(C(=O)O)c1ccccc1` (stereo partly drawn), the Potency result in test [1], in test [2], in test [4], in test [5], in test [6] and in test [8] was “inactive” each time. Further, the Potency in test [3] is 1.55 µM (active).

As to `CN(C)CCc1ccc(O)cc1`, the Potency result in test [1], in test [2], in test [3], in test [4], in test [5] and in test [6] was “inactive” each time. Further, the Potency result in test [7] and in test [8] was “inactive” in each case.

For the compound `CSc1nc(N=[N+]=[N-])nc(NC(C)C)n1`, the Potency entry in test [1], in test [2], in test [3], in test [7] and in test [8] was “inactive” throughout. In addition, the Potency was 71 µM (active) in test [4], 79.6 µM (active) in test [5] and 28.3 µM (active) in test [6].

Take `COP(=S)(OC)Oc1c(Cl)cc(C)cc1Cl`: the Potency result in test [1], in test [2], in test [3] and in test [7] was “inactive” throughout. The Potency was 7.1 µM (active) in test [4], 8.94 µM (active) in test [5], 8.94 µM (active) in test [6] and 5.03 µM (active) in test [8].

`Cc1ncc2n1-c1ccc(Cl)cc1C(c1ccccc1F)=NC2`: the Potency entry in test [1], in test [2], in test [3] and in test [7] was “inactive” throughout. Further, the Potency in test [4] was 15.5 µM (active); in test [5], 17.4 µM (active).

Take `C=C(C)[C@@H]1CC=C(C=O)CC1`: the Potency entry in test [1], in test [2], in test [3], in test [6] and in test [7] was “inactive” each time. Besides, the Potency in test [4] is 63.3 µM (active); in test [5], 71 µM (active); in test [8], 35.6 µM (active).

Regarding `O=[N+]([O-])c1cc(Cl)c(Cl)c(Cl)c1`, the Potency result in test [1], in test [2], in test [3], in test [4], in test [5] and in test [7] was “inactive” throughout. Besides, the Potency entry in test [8] was “inactive”. In addition, the Potency in test [6] is 11.1 µM (active).

As to `ClCC(Cl)(Cl)Cl`, the Potency entry in test [1], in test [2], in test [3], in test [4], in test [5] and in test [6] was “inactive” each time. The Potency result in test [7] and in test [8] was “inactive” each time.

Turning to `CCOC(=O)C(c1c(O)c2ccccc2oc1=O)c1c(O)c2ccccc2oc1=O`, the Potency entry in test [1], in test [2], in test [3], in test [4], in test [7] and in test [8] was “inactive” throughout. Moreover, the Potency is 2.75 µM (active) in test [5] and 27.5 µM (active) in test [6].

On to `CCS(=O)(=O)CCSP(=O)(OC)OC`, for which the Potency entry in test [1], in test [2], in test [3], in test [4], in test [5] and in test [6] was “inactive” in each case. In addition, the Potency entry in test [7] and in test [8] was “inactive” each time.

For the compound `N#CCCC#N`, the Potency entry in test [1], in test [2], in test [3], in test [4], in test [5] and in test [6] was “inactive” in each case. Moreover, the Potency entry in test [7] and in test [8] was “inactive” throughout.

As to `CC(COc1ccc(Oc2ccccc2)cc1)Oc1ccccn1` (stereo not drawn), the Potency entry in test [1], in test [2], in test [3] and in test [8] was “inactive” in each case. Further, the Potency in test [4] was 10 µM (active); in test [5] it was 15.9 µM (active); in test [6], 15.9 µM (active).

`CCCCCCI`: the Potency entry in test [1], in test [2], in test [3], in test [4], in test [5] and in test [6] was “inactive” each time. In addition, the Potency entry in test [7] and in test [8] was “inactive” each time.

As for `CNNC`, the Potency entry in test [1], in test [2], in test [4], in test [5] and in test [7] was “inactive” each time. Further, the Potency in test [3] was 65.4 µM (active).

As to `O=S(=O)(O)C(F)(F)C(F)(F)C(F)(F)C(F)(F)C(F)(F)C(F)(F)F`, the Potency result in test [1], in test [2], in test [3], in test [6], in test [7] and in test [8] was “inactive” throughout. For the same compound, the Potency in test [4] was 79.6 µM (active); in test [5] it was 1.12 µM (active).

As for `CC1CCCCC1NC(=O)Nc1ccccc1` (stereo not drawn), the Potency entry in test [1], in test [2] and in test [7] was “inactive” throughout. Moreover, the Potency is 71 µM (active) in test [3]; 11.2 µM (active) in test [4]; 35.6 µM (active) in test [5]; 31.7 µM (active) in test [6]; 11.2 µM (active) in test [8].

Take `O=C(Oc1ccc(Br)cc1)N1CCN2CCC1CC2`: the Potency entry in test [1], in test [2], in test [3], in test [4], in test [5] and in test [6] was “inactive” each time. Further, the Potency entry in test [8] is “inactive”.

With `O=C(Nc1ccccc1)N(Cc1ccc(Cl)cc1)C1CCCC1`, the Potency result in test [1] and in test [2] was “inactive” in each case. The Potency in test [3] is 12.6 µM (active); in test [5], 15.9 µM (active); in test [6], 15.9 µM (active); in test [7], 38.9 µM (active); in test [8], 11.2 µM (active).

The record behind these values is PubChem BioAssay (Tox21).
